In the supplement of paper PMC8728848:
Many of the other results were omitted from the sample, so the strongest signals are more common in it than they were.

Experiments:
Test in all cases: glycan array binding signal (z-score within array); higher = stronger binding
Settings in all cases: glycan notation: IUPAC condensed, linker removed
[1] = target: Fuc(a1-2)Gal(b1-3)GlcNAc(b1-2)Man(a1-3)[Fuc(a1-2)Gal(b1-3)GlcNAc(b1-2)Man(a1-6)]Man(b1-4)GlcNAc(b1-4)[Fuc(a1-6)]GlcNAc
Procedure, shortened: (§1)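 Arrays were curated from the Consortium for Functional Glycomics database, 3228 in total, and kept only where the protein sequence was available. Binding is expressed as a within-array Z-score. This score was averaged across arrays of the same protein sequence at different concentrations or buffers and across linkers, and negative values can be read as non-binding.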

[2] = target: Fuc(a1-2)Gal(b1-3)GlcNAc(b1-3)[Gal(b1-4)GlcNAc(b1-6)]Gal(b1-4)Glc
Procedure, shortened: as §1

[3] = target: Fuc(a1-2)[Gal(a1-3)]Gal(b1-4)GlcNAc(b1-3)[Fuc(a1-2)[Gal(a1-3)]Gal(b1-4)GlcNAc(b1-6)]GalNAc
Procedure, shortened: as §1

[4] = target: Fuc(a1-2)[GalNAc(a1-3)]Gal(b1-3)GlcNAc(b1-3)GalNAc
Procedure, shortened: as §1

[5] = target: Fuc(a1-2)[GalNAc(a1-3)]Gal(b1-4)GlcNAc(b1-3)Gal(b1-4)GlcNAc(b1-3)Gal(b1-4)GlcNAc
Procedure, shortened: as §1

[6] = target: Fuc(a1-3)[Gal(b1-4)]GlcNAc(b1-2)Man
Procedure, shortened: as §1

[7] = target: Fuc(a1-4)GlcNAc
Procedure, shortened: as §1

[8] = target: Gal(a1-3)[Gal(a1-4)]Gal(b1-4)GlcNAc
Procedure, shortened: as §1

[9] = target: Gal(a1-4)Gal(b1-4)GlcNAc
Procedure, shortened: as §1

[10] = target: Gal(a1-6)Glc
Procedure, shortened: as §1

[11] = target: Gal(b1-2)Gal
Procedure, shortened: as §1

[12] = target: Gal(b1-3)GlcNAc
Procedure, shortened: as §1

[13] = target: Gal(b1-3)GlcNAc(a1-3)Gal(b1-4)GlcNAc
Procedure, shortened: as §1

[14] = target: Gal(b1-3)GlcNAc(b1-2)Man
Procedure, shortened: as §1

[15] = target: Gal(b1-3)GlcNAc(b1-3)Gal(b1-4)Glc
Procedure, shortened: as §1

[16] = target: Gal(b1-3)GlcNAc(b1-3)GalNAc
Procedure, shortened: as §1

[17] = target: Gal(b1-4)GlcNAc(b1-2)[Gal(b1-4)GlcNAc(b1-6)]Man(a1-6)[GlcNAc(b1-4)][Gal(b1-4)GlcNAc(b1-2)Man(a1-3)]Man(b1-4)GlcNAc(b1-4)GlcNAc
Procedure, shortened: as §1

[18] = target: Gal(b1-4)GlcNAc(b1-3)Gal(b1-4)GlcNAc(b1-3)Gal(b1-4)GlcNAc(b1-2)Man(a1-3)[Gal(b1-4)GlcNAc(b1-3)Gal(b1-4)GlcNAc(b1-3)Gal(b1-4)GlcNAc(b1-2)Man(a1-6)]Man(b1-4)GlcNAc(b1-4)[Fuc(a1-6)]GlcNAc
Procedure, shortened: as §1

[19] = target: Gal(b1-4)GlcNAc(b1-3)Gal(b1-4)GlcNAc(b1-3)Gal(b1-4)GlcNAc(b1-3)Gal(b1-4)GlcNAc(b1-3)Gal(b1-4)GlcNAc(b1-2)[Gal(b1-4)GlcNAc(b1-3)Gal(b1-4)GlcNAc(b1-3)Gal(b1-4)GlcNAc(b1-3)Gal(b1-4)GlcNAc(b1-3)Gal(b1-4)GlcNAc(b1-6)]Man(a1-6)[Gal(b1-4)GlcNAc(b1-3)Gal(b1-4)GlcNAc(b1-3)Gal(b1-4)GlcNAc(b1-3)Gal(b1-4)GlcNAc(b1-3)Gal(b1-4)GlcNAc(b1-2)Man(a1-3)]Man(b1-4)GlcNAc(b1-4)[Fuc(a1-6)]GlcNAc
Procedure, shortened: as §1

[20] = target: Gal3S(b1-3)GalNAc
Procedure, shortened: as §1

[21] = target: Gal3S(b1-4)Glc
Procedure, shortened: as §1

[22] = target: Gal3S4S(b1-4)GlcNAc
Procedure, shortened: as §1

[23] = target: GalNAc(a1-3)GalNAc
Procedure, shortened: as §1

[24] = target: GalNAc(b1-4)GlcNAc
Procedure, shortened: as §1

[25] = target: GalNAc(b1-4)GlcNAc(b1-2)Man(a1-3)[GalNAc(b1-4)GlcNAc(b1-2)Man(a1-6)]Man(b1-4)GlcNAc(b1-4)GlcNAc
Procedure, shortened: as §1

[26] = target: GlcA(b1-3)GlcNAc
Procedure, shortened: as §1

[27] = target: GlcNAc(a1-4)Gal(b1-4)GlcNAc(b1-3)Gal(b1-4)Glc
Procedure, shortened: as §1

[28] = target: GlcNAc(b1-2)Man(a1-3)[GlcNAc(b1-4)][GlcNAc(b1-2)Man(a1-6)]Man(b1-4)GlcNAc(b1-4)[Fuc(a1-6)]GlcNAc
Procedure, shortened: as §1

[29] = target: GlcNAc(b1-2)[GlcNAc(b1-4)]Man(a1-3)[GlcNAc(b1-4)][GlcNAc(b1-2)Man(a1-6)]Man(b1-4)GlcNAc(b1-4)GlcNAc
Procedure, shortened: as §1

[30] = target: GlcNAc(b1-2)[GlcNAc(b1-4)]Man(a1-3)[GlcNAc(b1-4)][GlcNAc(b1-2)[GlcNAc(b1-6)]Man(a1-6)]Man(b1-4)GlcNAc(b1-4)GlcNAc
Procedure, shortened: as §1

[31] = target: GlcNAc(b1-3)Gal(b1-4)GlcNAc(b1-2)Man(a1-3)[GlcNAc(b1-3)Gal(b1-4)GlcNAc(b1-2)Man(a1-6)]Man(b1-4)GlcNAc(b1-4)[Fuc(a1-6)]GlcNAc
Procedure, shortened: as §1

[32] = target: GlcNAc(b1-3)Gal(b1-4)GlcNAc(b1-3)[GlcNAc(b1-3)Gal(b1-4)GlcNAc(b1-3)]GalNAc
Procedure, shortened: as §1

[33] = target: GlcNAc(b1-3)Man
Procedure, shortened: as §1

[34] = target: GlcNAc(b1-4)GlcNAc(b1-4)GlcNAc(b1-4)GlcNAc(b1-4)GlcNAc
Procedure, shortened: as §1

[35] = target: Man(a1-2)Man(a1-2)Man(a1-3)Man
Procedure, shortened: as §1

[36] = target: Neu5Ac(a2-3)Gal(b1-3)GalNAc
Procedure, shortened: as §1

[37] = target: Neu5Ac(a2-3)Gal(b1-4)Glc
Procedure, shortened: as §1

[38] = target: Neu5Ac(a2-3)Gal(b1-4)GlcNAc(b1-3)Gal(b1-3)GlcNAc
Procedure, shortened: as §1

[39] = target: Neu5Ac(a2-3)Gal(b1-4)GlcNAc(b1-3)Gal(b1-4)GlcNAc(b1-3)GalNAc
Procedure, shortened: as §1

[40] = target: Neu5Ac(a2-3)Gal(b1-4)[Fuc(a1-3)]GlcNAc(b1-3)GalNAc
Procedure, shortened: as §1

[41] = target: Neu5Ac(a2-3)GalNAc
Procedure, shortened: as §1

[42] = target: Neu5Ac(a2-6)GalNAc
Procedure, shortened: as §1

[43] = target: Neu5Ac(a2-8)Neu5Ac(a2-3)[Gal(b1-3)GalNAc(b1-4)]Gal(b1-4)Glc
Procedure, shortened: as §1

[44] = target: Neu5Ac(a2-8)Neu5Gc(a2-3)Gal(b1-4)GlcNAc
Procedure, shortened: as §1

[45] = target: Neu5Gc(a2-3)Gal(b1-3)[Fuc(a1-4)]GlcNAc
Procedure, shortened: as §1

B1: SP15308A-bot-339-19-339 (Bacteroides ovatus) (protein)
chain: ACNNEWEDEQYEQYISFKSPIPAGGEGVTDIYVRYKEDGKVTYRLPIVVSGSTTNTLDREVHIAVDKDTLETLNIERFSIHRPGLWYTALEEDKYDFPKTVHISAGSSVEQLNIDFNLQGIDMLEKWVLPLTIVDDPSYNYKSHPRKNYAKALLRVIPFNNYSGSYTSSAMKVYTYINGKPDTNARTANKRTGYVINDNTVFFYAGLISEDLDKEVREKYKINVHFNEDGTLHMEQGDPTNKMKFELIGTPTYSKTSVMDATRPYLERRYVQIMFEYDFEDFSYGGNGVDVIPIKYKVEGSMTLQRNINTQIPDEDQQIEW
glycan array binding signal (z-score) [1]: 0.285
glycan array binding signal (z-score) [2]: -0.461
glycan array binding signal (z-score) [3]: 8.34
glycan array binding signal (z-score) [4]: 0.521
glycan array binding signal (z-score) [5]: 0.178
glycan array binding signal (z-score) [6]: 0.187
glycan array binding signal (z-score) [7]: 19.1
glycan array binding signal (z-score) [8]: 1.28
glycan array binding signal (z-score) [9]: 0.261
glycan array binding signal (z-score) [10]: 0.432
glycan array binding signal (z-score) [11]: 0.055
glycan array binding signal (z-score) [12]: 0.061
glycan array binding signal (z-score) [13]: 0.217
glycan array binding signal (z-score) [14]: 2.76
glycan array binding signal (z-score) [15]: -0.437
glycan array binding signal (z-score) [16]: 0.029
glycan array binding signal (z-score) [17]: -0.304
glycan array binding signal (z-score) [18]: 2.77
glycan array binding signal (z-score) [19]: 0.968
glycan array binding signal (z-score) [20]: 0.97
glycan array binding signal (z-score) [21]: 0.257
glycan array binding signal (z-score) [22]: 0.201
glycan array binding signal (z-score) [23]: 1.35
glycan array binding signal (z-score) [24]: 1.18
glycan array binding signal (z-score) [25]: 1.54
glycan array binding signal (z-score) [26]: -0.486
glycan array binding signal (z-score) [27]: 0.185
glycan array binding signal (z-score) [28]: -0.474
glycan array binding signal (z-score) [29]: 1.11
glycan array binding signal (z-score) [30]: -0.391
glycan array binding signal (z-score) [31]: 0.083
glycan array binding signal (z-score) [32]: 0.148
glycan array binding signal (z-score) [33]: -0.188
glycan array binding signal (z-score) [34]: -0.452
glycan array binding signal (z-score) [35]: -0.468
glycan array binding signal (z-score) [36]: 1.94
glycan array binding signal (z-score) [37]: 0.997
glycan array binding signal (z-score) [38]: 0.117
glycan array binding signal (z-score) [39]: -0.51
glycan array binding signal (z-score) [40]: 1.76
glycan array binding signal (z-score) [41]: 0.234
glycan array binding signal (z-score) [42]: -0.36
glycan array binding signal (z-score) [43]: -0.083
glycan array binding signal (z-score) [44]: -0.21
glycan array binding signal (z-score) [45]: -0.412
